Test [1] can be described thus: Quantitative High-Throughput drug screen in 47 multiple myeloma cell lines against the NCATS MIPE library collection: Karpas25_ECACC cell viability assay (AID 1918968; note: nearly all actives have a fitted effect of over 35% in size). In outline: (§1)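 Steps: seed 500 cells per well; pin-transfer MIPE 4.0 library; incubate 48 h at 37C, 5% CO2, humidified; add CellTiter-Glo, 5 min room temperature; read luminescence.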
Test [2] can be described thus: Quantitative High-Throughput drug screen in 47 multiple myeloma cell lines against the NCATS MIPE library collection: KMS27_JCRB cell viability assay (AID 1918970). Note: nearly all actives have a fitted effect of over 30% in size. In a few lines:
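Viability inhibition screen, 48 h compound exposure, luminescent ATP read-out.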

Test [3] in a line: Quantitative High-Throughput drug screen in 47 multiple myeloma cell lines against the NCATS MIPE library collection: KMS12BM_JCRB cell viability assay (AID 1918971). Note: nearly all actives have a fitted effect of over 35% in size. In outline: (§2)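 Inhibition of cell viability is measured here. Each line was plated at 500 cells per well, treated with MIPE 4.0 drugs, kept 48 hours at 37C, then assayed for ATP content by CellTiter-Glo luminescence.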

A short description of test [4]: Quantitative High-Throughput drug screen in 47 multiple myeloma cell lines against the NCATS MIPE library collection: KMS12PE_JCRB cell viability assay (AID 1918972).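 For viability: 100% = DMSO only wells and 0% = wells with media alone.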 Note: nearly all actives have a fitted effect of over 30% in size. In outline:
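Approved and investigational drugs from MIPE 4.0 were added by pin tool to 500 cells per well. After 48 hours at 37C, ATP-based CellTiter-Glo luminescence indicated remaining viability.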

Test [5] in a line: Quantitative High-Throughput drug screen in 47 multiple myeloma cell lines against the NCATS MIPE library collection: MMM1_PLB cell viability assay (AID 1918976). Note: nearly all actives have a fitted effect of over 35% in size. In outline:
(§3)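 MIPE 4.0 approved/investigational drugs; 500 cells/well; 48 h 37 °C humidified 5% CO2; CTG luminescence readout; DMSO = 100%, media = 0% viability.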

Test [6] can be described thus: Quantitative High-Throughput drug screen in 47 multiple myeloma cell lines against the NCATS MIPE library collection: MOLP8_DSMZ cell viability assay (AID 1918977). Note: nearly all actives have a fitted effect of over 45% in size. In outline: as §3
Test [7] in a line: Quantitative High-Throughput drug screen in 47 multiple myeloma cell lines against the NCATS MIPE library collection: NCIH929_DSMZ cell viability assay (AID 1918978). Note: nearly all actives have a fitted effect of over 35% in size. In outline: as §3
A short description of test [8]: Quantitative High-Throughput drug screen in 47 multiple myeloma cell lines against the NCATS MIPE library collection: KMS20_JCRB cell viability assay (AID 1918973). Note: nearly all actives have a fitted effect of over 45% in size. In outline:
as §1

A short description of test [9]: Quantitative High-Throughput drug screen in 47 multiple myeloma cell lines against the NCATS MIPE library collection: KMS26_JCRB cell viability assay (AID 1918975). Note: nearly all actives have a fitted effect of over 45% in size. In outline: as §2
Test [10] in a line: Quantitative High-Throughput drug screen in 47 multiple myeloma cell lines against the NCATS MIPE library collection: KMS21BM_JCRB cell viability assay (AID 1918974). Particulars: ATP luminescence, 48 h; viability: at 45.8 µM (top of the series) unless noted. In outline:
as §1

Results filed as inconclusive are left out. Calls of active or inactive are those of the source. Calls come from the whole dose curve; as a rule, active = well fitted curve in the direction sought with a large enough effect; inconclusive = small, poorly fitted or top-dose-only effect, or another doubt; inactive = no such curve, though single readings can be large; an effect the other way counts as inactive or inconclusive.
Potency is the fitted concentration of half-maximal effect.

As for `C[C@@H]1CC(=O)NN=C1c1ccc(NN=C(C#N)C#N)cc1`, the Potency in [1] is 18.7 µM (active); in test [3], 18.7 µM (active); in [5], 18.7 µM (active); in [6], 26.4 µM (active); in test [7], 20.9 µM (active). The Potency entry in test [2] and in [4] was “inactive” throughout.

As for `CN(C)c1nc(N(C)C)nc(N(C)C)n1`, the Potency result in [1], in [2], in test [3], in [4], in test [8] and in test [9] was “inactive” in each case. For the same compound, the Potency entry in test [7] was “inactive”.

On to `Cc1cn([C@H]2C=C[C@@H](CO)O2)c(=O)[nH]c1=O`, for which the Potency in [1] is 12.1 µM (active). Besides, the Potency result in test [2], in test [4], in test [6] and in [7] was “inactive” throughout. Besides, in [10], the viability is 91.7% [at 92.2 µM] (active).

For `CC(C)C(=O)Nc1ccc([N+](=O)[O-])c(C(F)(F)F)c1`, the Potency in test [1] was 3.32 µM (active); in test [2] it was 0.935 µM (active); in test [4] it was 13.2 µM (active); in test [8], 7.43 µM (active); in [7] it was 1.87 µM (active). The Potency result in [3] was “inactive”.

For the compound `CC1COc2c(N3CCN(C)CC3)c(F)cc3c(=O)c(C(=O)O)cn1c23` (stereo not drawn), the Potency result in test [1], in test [3], in test [6] and in test [7] was “inactive” in each case. Also, the Potency in [2] was 18.7 µM (active); in test [10], 5.26 µM (active); in test [5], 11.8 µM (active).

For the compound `NC12CC3CC(CC(C3)C1)C2`, the figures for the Potency in test [1] and in test [7] were 0.118 µM (active) and 16.6 µM (active), respectively. Further, the Potency result in [3] and in test [5] was “inactive” in each case.

As to `Cn1c(=O)c2[nH]cnc2n(C)c1=O`, the Potency entry in test [1], in [2], in test [3], in test [4], in test [8] and in test [9] was “inactive” throughout. The Potency entry in [6] and in test [7] was “inactive” each time.

For the compound `NCCc1cnc[nH]1`, the Potency result in test [1], in [2], in test [3], in [4] and in [7] was “inactive” in each case. Moreover, in test [5], the Potency is 0.0132 µM (active).

For `COc1cc2nc(N3CCN(C(=O)C4COc5ccccc5O4)CC3)nc(N)c2cc1OC` (stereo not drawn), the Potency in test [1] was 20.9 µM (active); in [3], 6.62 µM (active); in test [4], 5.9 µM (active); in test [5] it was 20.9 µM (active); in test [7], 23.5 µM (active). Further, in test [6], the Potency result was “inactive”.

For `CNCCCC12CCC(c3ccccc31)c1ccccc12`, the Potency is 23.5 µM (active) in test [1]; 20.9 µM (active) in test [2]; 23.5 µM (active) in [3]; 10.5 µM (active) in test [4]; 13.2 µM (active) in [8]; 11.8 µM (active) in test [10]. Moreover, the Potency in [9] and in [5] was 20.9 µM (active) each time.

As to `CN1CCN(C2=Nc3cc(Cl)ccc3Nc3ccccc32)CC1`, in test [1], the Potency was 26.4 µM (active). For the same compound, the Potency entry in [2], in test [3] and in test [6] was “inactive” in each case.

Regarding `NC(=O)NO`, the Potency in [1] is 0.166 µM (active); in test [2], 0.743 µM (active); in test [3], 1.48 µM (active); in test [4], 0.833 µM (active); in test [8], 0.0935 µM (active); in test [5], 2.09 µM (active). The Potency in test [6] was 3.32 µM (active); in test [7] it was 0.743 µM (active).

Consider `C[C@H]1c2cccc(O)c2C(O)=C2C(=O)[C@]3(O)C(O)=C(C(N)=O)C(=O)[C@@H](N(C)C)[C@@H]3[C@@H](O)[C@@H]21`, for which the Potency in [1] was 16.6 µM (active); in [4], 29.6 µM (active); in [7], 18.7 µM (active). Also, the Potency entry in [2] was “inactive”.

Consider `CN(C)CCOC(c1ccccc1)c1ccccc1`, for which the Potency was 9.35 µM (active) in [1] and 18.7 µM (active) in test [8]. Also, the Potency entry in test [2] and in test [3] was “inactive” each time.

As for `CCC1(C)CC(=O)NC1=O` (stereo not drawn), the Potency entry in [1], in test [2], in test [4], in [5] and in test [7] was “inactive” throughout. For the same compound, the Potency in test [3] was 1.18 µM (active).

Regarding `NCCCCCC(=O)O`, the Potency result in [1], in test [3], in [8], in test [6] and in [7] was “inactive” each time. The Potency in test [5] was 0.296 µM (active).

Regarding `CS(=O)(=O)CCNCc1ccc(-c2ccc3ncnc(Nc4ccc(OCc5cccc(F)c5)c(Cl)c4)c3c2)o1`, the Potency in [1] is 0.372 µM (active); in [2] it was 10.5 µM (active); in [3], 20.9 µM (active); in test [4], 4.69 µM (active); in test [8], 1.48 µM (active); in test [10], 11.8 µM (active). Moreover, the Potency is 18.7 µM (active) in test [5], 26.4 µM (active) in test [6] and 0.264 µM (active) in test [7].

Take `Nc1nc2c(ncn2COC(CO)CO)c(=O)[nH]1`: the Potency was 2.64 µM (active) in [1]; 10.5 µM (active) in test [2]; 18.7 µM (active) in [3]; 14.8 µM (active) in test [4]; 1.05 µM (active) in test [8]; 23.5 µM (active) in [5]. In addition, the Potency in test [7] was 9.35 µM (active).

Consider `CN(Cc1cnc2nc(N)nc(N)c2n1)c1ccc(C(=O)N[C@@H](CCC(=O)O)C(=O)O)cc1`, for which the Potency in test [1] is 1.18 µM (active); in test [2], 0.0296 µM (active); in test [3] it was 6.62 µM (active); in test [5] it was 18.7 µM (active); in test [6], 6.62 µM (active); in test [7] it was 2.35 µM (active).

For the compound `CN(C)C(=O)C(CCN1CCC(O)(c2ccc(Cl)cc2)CC1)(c1ccccc1)c1ccccc1`, the Potency is 18.7 µM (active) in [1]; 14.8 µM (active) in test [8]; 16.6 µM (active) in test [9]; 16.6 µM (active) in test [5]; 23.5 µM (active) in [7]. The Potency entry in [2] and in test [4] was “inactive” in each case.

Consider `CC[C@@]1(O)C(=O)OCc2c1cc1n(c2=O)Cc2cc3c(CN(C)C)c(O)ccc3nc2-1`, for which the Potency in [1] was 0.662 µM (active); in [2], 0.0833 µM (active); in test [3], 1.87 µM (active); in test [4] it was 2.64 µM (active); in [8], 0.235 µM (active); in test [5] it was 18.7 µM (active). The Potency in [6] is 1.32 µM (active); in test [7] it was 0.743 µM (active).

For the compound `Clc1ccccc1C(c1ccccc1)(c1ccccc1)n1ccnc1`, the Potency is 18.7 µM (active) in test [1], 16.6 µM (active) in [3], 7.43 µM (active) in test [4] and 23.5 µM (active) in [5].

`CC1(CN2CCC(n3c(=O)[nH]c4ccccc43)CC2)OCc2ccccc2-n2cccc21` (stereo not drawn): the Potency in [1] was 13.2 µM (active); in test [3] it was 16.6 µM (active); in test [9], 5.9 µM (active); in test [5], 5.9 µM (active). For the same compound, the Potency result in [4] is “inactive”.

By viability is commonly meant the share of living cells, or the viability signal relative to a control.

The values are drawn from PubChem BioAssay (NCATS).
